Screening data (PubChem)
Rows were chosen to be rich in hits. Some 2% of all compounds tested hit in one or more screens of this group.
PKM2 act: qHTS Assay for Activators of Human Muscle isoform 2 Pyruvate Kinase. purified PKM2, Kinase-Glo ATP luminescence, activation; response scale: 0% is enzyme alone, no compound. Potency, µM (doses to about 57.5 µM), most hits filed as activators. Pyruvate kinase PKM (Homo sapiens), P14618. actives 0.34% (n = 260,000); also: nearly all actives have a fitted effect of over 55% in size
Target sequence (P14618 whole entry, looked up, canonical isoform): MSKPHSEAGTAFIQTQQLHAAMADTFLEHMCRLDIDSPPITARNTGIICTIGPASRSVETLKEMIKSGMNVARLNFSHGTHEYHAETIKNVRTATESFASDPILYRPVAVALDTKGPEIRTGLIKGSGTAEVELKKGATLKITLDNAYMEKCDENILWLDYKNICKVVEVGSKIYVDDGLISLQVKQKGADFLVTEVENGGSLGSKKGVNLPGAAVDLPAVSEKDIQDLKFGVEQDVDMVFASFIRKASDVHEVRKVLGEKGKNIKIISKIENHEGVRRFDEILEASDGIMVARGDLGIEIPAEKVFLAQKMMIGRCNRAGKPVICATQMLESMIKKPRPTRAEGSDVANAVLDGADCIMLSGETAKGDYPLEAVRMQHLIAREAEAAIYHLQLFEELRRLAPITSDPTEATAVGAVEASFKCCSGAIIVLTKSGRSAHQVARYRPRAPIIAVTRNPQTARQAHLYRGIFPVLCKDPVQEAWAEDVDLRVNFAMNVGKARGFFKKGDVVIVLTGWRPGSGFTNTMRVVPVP
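Purified hPK-M2 (>95% pure) converted ADP (0.1 mM final) to ATP with 0.5 mM PEP in 50 mM imidazole pH7.2, KCl, MgCl2, Tween 20, BSA; 1 h at room temperature. ATP detected by Kinase-Glo luminescence.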
IL-2 act: qHTS of IL-2 Activators; activation, % (series mostly up to about 46 µM); actives 0.065% (n = 360,000); IL-2 activation reporter assay, cell-based qHTS; stimulated with anti-CD3/CD4/CD28 beads; in transgenic mouse T cells; AID 652025, 2013; in the data active = activation above about 50%; inconclusive = mostly about 30% to 49%
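Screening format: compound pinned onto unstimulated transgenic mouse T cells, 60 min incubation, then anti-CD3/anti-CD4/anti-CD28 bead stimulation for 18 hours at 37 degrees C, followed by EGFP and DsRed detection.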
ClpP mod: qHTS Assay for Activators of ClpP; ATP-dependent Clp protease proteolytic subunit (Bacillus subtilis (strain 168)), P80244; actives 1.9% (n = 340,000); purified B. subtilis ClpP, FRET peptide cleavage, 20 min; Potency, µM (series often up to 57.5 µM); AID 651965, 2013; active = well fitted falling curve with a large enough effect; inconclusive = small, poorly fitted or top-dose-only effect; inactive = no such curve, though single readings can be large or run the other way; also: the source files actives as falling curves though it sought activators and does not explain the sign; nearly all actives have a fitted effect of over 65% in size
Target sequence (P80244 whole entry, looked up): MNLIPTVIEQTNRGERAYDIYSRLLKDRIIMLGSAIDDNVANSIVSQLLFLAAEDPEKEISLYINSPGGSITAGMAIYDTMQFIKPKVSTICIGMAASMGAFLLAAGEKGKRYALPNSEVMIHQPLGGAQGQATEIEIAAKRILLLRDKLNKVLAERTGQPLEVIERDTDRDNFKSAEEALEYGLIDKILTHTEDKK
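FRET quenching reversal measured ClpP activation: 10 microg/mL B. subtilis ClpP at pH 8 with the FRET-FV decapeptide, read at 430 nm after 320 nm excitation. The 20-min minus 0-min signal was scaled between DMSO/no-enzyme wells and ADEP (5.8 microM final).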
NPSR antag: qHTS Assay for Antagonists of the Neuropeptide S Receptor: cAMP Signal Transduction; Q6W5P4; CHO-NPSR cells, cAMP TR-FRET, antagonist mode; Potency, µM (highest dose often 38.3 µM), actives largely listed as inhibitors; actives 1% (n = 220,000); AID 1461, 2008; also: nearly all actives have a fitted effect of over 50% in size
Large screens that a line does not name were inactive; ! = not active in a repeat. Unless noted, calls follow the shape of the dose curve; as a rule, active = well fitted curve in the direction sought with a large enough effect; inconclusive = small, poorly fitted or top-dose-only effect, or another doubt; inactive = no such curve, though single readings can be large; an effect the other way counts as inactive or inconclusive.

COC(=O)[C@@]1(Cc2ccc(F)cc2)[C@H]2c3cc(C(=O)N4CCCC4)n(Cc4ccc(C)c(F)c4F)c3C[C@H]2CN1C(=O)c1ccccc1	none (no result: NPSR antag)
COc1ccccc1Nc1ncnc2scc(-c3ccc(F)cc3)c12	ClpP mod 28µM (no result: PKM2 act, IL-2 act, NPSR antag)
COC(=O)c1[nH]c2ccc(Cl)cc2c1NC(=O)CN1CCC(C(N)=O)CC1	none
CCc1cc2c(N=Nc3c(O)[nH]c4ccccc34)ncnc2s1	IL-2 act 68
Cc1c(C)n(Cc2ccccc2)c2ccc(C(=O)NCc3ccc(OC(C)C)cc3)cc12	ClpP mod 18µM (no result: PKM2 act, IL-2 act, NPSR antag)
CC(NC(=O)c1ccccc1F)c1nnc(SCC(=O)N2CCN(c3ccccc3)CC2)n1C (stereo unspecified)	ClpP mod 25µM
COc1ccc(NS(=O)(=O)c2ccc(C(=O)N3CCN(c4ccc(F)cc4)CC3)cc2)cc1	none (no result: PKM2 act, NPSR antag)
COc1ccc2cc(CN(CCO)C(=O)c3ccc(Br)cc3)c(=O)[nH]c2c1	none
O=S(Cc1ccc(Br)cc1)Cc1nnc(SCc2c(F)cccc2Cl)n1-c1ccccc1 (stereo unspecified)	ClpP mod 31.6µM
CN1CCN(CCC(=O)Nc2ccc3c(c2)OCO3)CC1	none
COc1ccc(OC)c(/C=N/NC(=O)C(O)c2ccccc2)c1 (stereo unspecified)	none (no result: NPSR antag)
Cc1cccc(C)c1NC(=S)Nc1ccccc1C(=O)NCc1ccco1	ClpP mod 25.1µM
COc1ccc(CC2S/C(=N/N=C/c3ccc(O)cc3)NC2=O)cc1 (stereo unspecified)	none (no result: ClpP mod)
Cc1ccc(S(=O)(=O)N2CCN(C(=O)C(C)Cn3nc(C)c(C)c3C)CC2)cc1C (stereo unspecified)	none (no result: ClpP mod, NPSR antag)
O=C(CNC(=O)C1CCCCC1)OCc1cc(=O)oc2ccc3ccccc3c12	ClpP mod 25µM
COc1ccc(-c2cc3nc(N)cc(=O)n3[nH]2)cc1	none (no result: PKM2 act, IL-2 act, NPSR antag)
CCCCn1c(N)c(N(CCOC)C(=O)C(C)N2C(=O)c3ccccc3C2=O)c(=O)[nH]c1=O (stereo unspecified)	none (no result: PKM2 act, NPSR antag)
NC(=O)C1CC(=O)N(c2ccc(OCC(=O)Nc3ccc(Cl)cc3)cc2)C1 (stereo unspecified)	none (no result: PKM2 act, ClpP mod, NPSR antag)
COC(=O)c1[nH]c2ccc(C)cc2c1NC(=O)CN1CCN(C(=O)c2ccccc2)CC1	ClpP mod 14.1µM
COc1cc2c3c(c1OC)C1(C=CC(=O)C=C1)CC3N(C(C)=O)CC2 (stereo unspecified)	none
COc1ccc(OC)c(NC(=O)CSCc2cnn(-c3ccccc3)c2-n2cccc2)c1	ClpP mod 32µM
CCc1ccc(-c2cc(C)no2)cc1S(=O)(=O)Nc1ccc(C)cn1	ClpP mod 32µM! (no result: PKM2 act, NPSR antag)
Clc1cccc(Cl)c1CSc1cc2c(nn1)-c1ccccc1CC2	IL-2 act 51
COCc1cc(=O)n2[nH]c(-c3ccc(C)cc3)cc2n1	ClpP mod 20µM
COc1ccc(C(=O)NCC(c2ccc(N(C)C)cc2)N2CCOCC2)cc1 (stereo unspecified)	none (no result: PKM2 act, IL-2 act, NPSR antag)
Cc1cc(C(C)(C)C)nc2[nH]n(-c3ccccc3)c(=O)c12	none
COc1ccc(-c2cc(C(=O)N3CCCC3)c3ccccc3n2)cc1OC	none (no result: NPSR antag)
CCOC(=O)c1[nH]c2ccc(OC)cc2c1NC(=O)CCN1CCC(C)CC1	ClpP mod 28µM
O=C(Nc1ccccc1)c1snc2c(=O)[nH]cnc12	none (no result: ClpP mod)
c1ccc(-c2ncnc3cc4n(c23)CCC4)cc1	ClpP mod 28.2µM
COc1ccc2oc(C(=O)OCC(=O)N3CC(C)OC(C)C3)c(C)c2c1 (stereo unspecified)	none (no result: NPSR antag)
O=C1c2cccc3c([N+](=O)[O-])ccc(c23)C(=O)N1c1nccs1	NPSR antag 10µM
COc1ccc(NC(=O)C2CCN(S(=O)(=O)c3ccc(Br)s3)CC2)cc1OC	none
COc1ccc(N2CCN(C3C(=O)Nc4ccccc4-n4nnnc43)CC2)cc1 (stereo unspecified)	none (no result: PKM2 act, NPSR antag)
CCC(=O)Nc1nonc1-c1nc2ccccc2n1N(C(=O)CC)C(=O)CC	ClpP mod 28µM
CC1(C)Cc2c(C#N)c(NCc3ccco3)nc(-c3ccco3)c2CO1	ClpP mod 31.6µM
CSc1nc2ccc(Cl)cc2[nH]1	none
CCC(Oc1ccccc1)C(=O)Nc1ccc(OCc2cc(=O)n3ccccc3n2)cc1 (stereo unspecified)	none (no result: PKM2 act, IL-2 act, NPSR antag)
COc1ccccc1-c1sc2cc3c(cc2c1C#CC1(O)CCCCC1)OCO3	none (no result: PKM2 act, NPSR antag)
N#Cc1cc(-c2ccc(Cl)cc2)cn(Cc2c(Cl)cccc2Cl)c1=O	ClpP mod 25µM, NPSR antag inconclusive
CC1=C(C(=O)N2CCOCC2)C(c2ccccc2F)C2=C(CC(C)(C)CC2=O)N1 (stereo unspecified)	ClpP mod 14µM
CC1(C)CC(=O)c2sc(NC(=O)CN3CCCCC3)nc2C1	ClpP mod 15.8µM
CCNC(=S)N(CCN(C)C)Cc1cc2cc(OCC)ccc2[nH]c1=O	none
Cc1nc(SCC(=O)Nc2ccccc2C(F)(F)F)c(C#N)c(C)c1CC(=O)c1ccc(Br)cc1	NPSR antag 10µM (no result: IL-2 act, ClpP mod)
CCN(CC)c1ccc(/C=c2\sc3nnc(-c4ccccc4Cl)n3c2=O)cc1	none
CCOc1ccc(CCNC(=O)CCc2nc(-c3ccc(OC)cc3)no2)cc1OCC	ClpP mod 25.1µM
Cc1ccc(-n2c(SCC(N)=O)nnc2-c2ccc(S(=O)(=O)N3CCCCC3)cc2)c(C)c1	ClpP mod 25.1µM
COc1ccc(-n2cc(-c3ccc4c(c3)OCO4)n(CC(=O)Nc3cc(Cl)ccc3C)c2=O)cc1	none (no result: PKM2 act, IL-2 act, NPSR antag)
O=C(Nc1cc(Cl)ccc1-n1cncn1)c1cccs1	none (no result: PKM2 act, NPSR antag)
N#Cc1c(N2CCOCC2)nc(-c2ccco2)c2c1CCCC2	ClpP mod 35.5µM
COc1ccc(C(C(=O)Nc2ccc(C(C)C)cc2)N(C)C(=O)c2ccc(=O)[nH]c2)cc1 (stereo unspecified)	none (no result: ClpP mod)
CN1C(=CC=C2C=C(I)C(=O)C(I)=C2)C(C)(C)c2ccccc21	NPSR antag inconclusive (no result: ClpP mod)
O=C(O)c1ccccc1/C=N/NC(=O)c1cc(-c2ccco2)nc2ccccc12	PKM2 act 25µM (no result: ClpP mod)
CCOc1nc(-c2ccccc2)ccc1-c1noc(-c2ccco2)n1	ClpP mod 35µM
Cn1cc(CNC(=O)CC2C(=O)NCCN2CC(C)(C)C)cn1 (stereo unspecified)	none (no result: ClpP mod)
Cc1nn(Cc2ccccc2)c(C)c1CNC(=O)CN=C1NS(=O)(=O)c2ccccc21	ClpP mod 22µM (no result: PKM2 act, NPSR antag)
CCOC(=O)c1cnc(-n2nc(C)cc2C)nc1NC	ClpP mod 32µM
Cc1ccc2nc(-c3ccc(NC(=O)COC(=O)c4ccco4)cc3)sc2c1	ClpP mod 7.08µM
CC1(C)SC2C(NC(=O)C3(N)CCCCC3)C(=O)N2C1C(=O)O (stereo unspecified)	none (no result: PKM2 act, ClpP mod, NPSR antag)
CCC1S/C(=N\S(=O)(=O)c2cccs2)N(C2CCCCC2)C1=O (stereo unspecified)	ClpP mod 28µM
O=C(c1cccc(F)c1)N1CCN(c2cccc(Cl)c2)CC1	ClpP mod 28.2µM
CCOc1ccc(NC(=O)CCCN2C(=S)NC(C)(C)CC2C)cc1 (stereo unspecified)	ClpP mod 28µM
COc1ccc2oc(-c3ccccc3)c(C(=O)N3CCOCC3)c2c1	ClpP mod 28µM
COc1cccc(CNc2cccc(C(F)(F)F)c2)c1O	none
N#Cc1c(N)n(C2CCCCC2)c2nc3ccccc3nc12	ClpP mod 32µM
CS(=O)(=O)c1ncc(Cl)c(C(=O)N(Cc2ccc(Cl)cc2)Cc2ccco2)n1	none (no result: PKM2 act, IL-2 act, NPSR antag)
CCCCc1c(O)c2ccccc2n(CCCC)c1=O	none
CCOc1nc(-c2ccccc2)ccc1-c1noc(COc2ccccc2)n1	ClpP mod inconclusive
COC(=O)Cn1c(C)c(/C=C/c2cc[n+](C)cc2)c2ccccc21	IL-2 act 222.4 (no result: NPSR antag)
